From ChEMBL document CHEMBL3433997, “St. Jude Leishmania screening dataset” (2016) come the findings set out here.

Holding throughout (assay type): functional
The target in assay [1] is Solute carrier family 2, facilitated glucose transporter member 1 (Homo sapiens) (UniProt P11166). The assay is described as follows: ST_JUDE_LEISH: Cytotoxicity at 2uM final concentration against transgenic Leishmania Mexicana promastigotes LmGLUT1 that are glucose transport deficient and complemented with the human glucose transporter GLUT1. Activity is measured by DNA content using SYBR green in vitro.

Assay [2] has as its target Hexose transporter 1 (Plasmodium falciparum) (UniProt O97467). The assay is described as follows: ST_JUDE_LEISH: Cytotoxicity at 2uM final concentration against transgenic Leishmania Mexicana promastigotes LmPfHT that are glucose transport deficient and complemented with the Plasmodium falciparum hexose transporter. Activity is measured by DNA content using SYBR green in vitro.

Assay [3] concerns the target Glucose transporter (Leishmania mexicana) (UniProt O61059). The assay is described as follows: ST_JUDE_LEISH: Cytotoxicity at 2uM final concentration against transgenic Leishmania Mexicana promastigotes LmGT2 that are glucose transport deficient and complemented with the L. Mexicana glucose transporter 2. Activity is measured by DNA content using SYBR green in vitro.

SMILES strings stand for the structures.

Sequence of Solute carrier family 2, facilitated glucose transporter member 1 (Homo sapiens) (P11166 whole entry): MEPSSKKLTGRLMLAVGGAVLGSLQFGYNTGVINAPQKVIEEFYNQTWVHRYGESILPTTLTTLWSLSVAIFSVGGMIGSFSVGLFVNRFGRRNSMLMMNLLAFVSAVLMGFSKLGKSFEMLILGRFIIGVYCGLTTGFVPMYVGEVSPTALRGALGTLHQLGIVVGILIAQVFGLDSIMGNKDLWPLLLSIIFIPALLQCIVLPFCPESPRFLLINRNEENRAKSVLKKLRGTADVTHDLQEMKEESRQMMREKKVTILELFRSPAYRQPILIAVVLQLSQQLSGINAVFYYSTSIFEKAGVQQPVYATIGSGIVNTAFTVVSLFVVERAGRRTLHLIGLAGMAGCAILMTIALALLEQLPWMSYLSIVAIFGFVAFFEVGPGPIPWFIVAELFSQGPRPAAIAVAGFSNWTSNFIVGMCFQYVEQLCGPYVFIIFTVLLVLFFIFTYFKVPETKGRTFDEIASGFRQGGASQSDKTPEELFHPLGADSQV

Turning to `CN(C)Cc1cc2c(O)c(Cc3ccccc3)ccc2o1`, the inhibition in assay [1] worked out at 2.65%; in assay [2], 4.63%; in assay [3], 3.94%.

Take `COc1cc(Cc2cnc(N)nc2N)ccc1OCc1ccc(-c2ccccc2C#N)cc1`: the results for the inhibition in assay [1], in assay [2] and in assay [3] were 0.17%, 0.47% and -0.89%, respectively.

Turning to `CCCN(CCC)C(=O)c1cc(C(=O)N[C@@H](Cc2ccccc2)[C@H](O)CNC(C)(C)c2cccc(C(F)(F)F)c2)cc(N2CCCCS2(=O)=O)c1`, the values for the inhibition in assay [1], in assay [2] and in assay [3] were -1.43%, 4.18% and -1.54%, respectively.

With `CCCCCCN1CCCN(Cc2ccc(C(=O)Nc3ccc(C(C)(C)C)cc3)cc2)CC1`, the inhibition in assay [1] is 4.82%; in assay [2] it was 1.84%; in assay [3] it was 5.5%.

For the compound `O=C(NCc1ccc2c(c1)OCO2)c1nn(CCN2CCC(N3CCCC3)CC2)cc1-c1ccc(Cl)c(Cl)c1`, the inhibition in assay [1] was found to be 2.53%; in assay [2], 0.54%; in assay [3] it was 0.75%.

Turning to `Cc1cc(C(=O)Nc2ccc3c(c2)CCN3C2CCN(Cc3ccc(F)cc3Cl)C2)no1` (stereo not drawn), the inhibition in assay [1] was 4.11%; in assay [2] it was 3.71%; in assay [3], 3.86%.

In the case of `COc1cc(NC(=O)c2ccc3c(=O)n(Cc4ccccc4)c(=S)[nH]c3c2)cc(OC)c1OC`, the inhibition in assay [1] was determined as 5.79%; in assay [2], 7.58%; in assay [3], 7.73%.

As for `CC(C)(C)c1ccc(C(=O)Nc2cccc(Nc3c(C(=O)NCc4cccc(C(F)(F)F)c4)cnc4c(O)cccc34)c2)cc1`, the inhibition in assay [1] stood at 10.1%; in assay [2] it was 8.9%; in assay [3], 9.37%.

As to `COc1ccc(-c2cccc(NC(=O)c3cccc(Cl)c3)c2)cc1CN1CCCN(C)CC1`, the inhibition stood at 11.4% in assay [1], 12% in assay [2] and 11.7% in assay [3].

`O=[N+]([O-])c1ccc(Nc2nc(NCc3ccccc3)nc(N/N=C/c3ccccc3[N+](=O)[O-])n2)cc1`: the inhibition in assay [1] was 2.21%; in assay [2] it was -0.41%; in assay [3], 0.43%.

For the compound `Cc1noc(C)c1-c1ccc2c(Nc3ccccc3C(C)(C)C)c(C(=O)NCc3cccc4ccccc34)cnc2c1`, the inhibition in assay [1] came out at 2.41%; in assay [2], 2.01%; in assay [3], 0.05%.

Turning to `Cc1cc(NCCc2cccc(F)c2)nc(NC(=N)Nc2cccc(C(F)(F)F)c2)n1`, the results for the inhibition in assay [1], in assay [2] and in assay [3] were 3.82%, 2.87% and 2.41%, respectively.

`N#Cc1cccc(C(=O)Nc2cccc(-c3ccc(C(=O)Nc4cccnc4)cc3)c2)c1`: the figures for the inhibition in assay [1], in assay [2] and in assay [3] were 4.01%, 2.59% and 1.36%, respectively.

For the compound `O=C(NCCN1CCOCC1)c1csc(C2CCCN(C(=O)c3ccc(O)c(-c4cc(Cl)cc(Cl)c4)c3)C2)n1` (stereo not drawn), the inhibition was determined as 8.92% in assay [1], 1.79% in assay [2] and 1.85% in assay [3].

As to `CCOc1cc(C(=O)N[C@@H](Cc2ccccc2)[C@H](O)CNCc2cc(OC)cc(OC)c2)cc(N2CCCC2=O)c1`, the inhibition in assay [1] amounted to 9.97%; in assay [2] it was 8.91%; in assay [3] it was 2.86%.

With `Cc1nnsc1C(=O)Nc1ccc(-c2cccc(-c3nc4cc(F)ccc4[nH]3)c2)cc1`, the inhibition in assay [1] is 1.36%; in assay [2], 1.3%; in assay [3], -2.69%.

As for `CC(C)CNCc1ccc(-c2cccc(CNC3CCN(Cc4ccccc4)CC3)c2)cc1`, the figures for the inhibition in assay [1], in assay [2] and in assay [3] were 3.21%, 3.32% and 5.23%, respectively.

`N#Cc1ccc(-c2ccc(C(=O)NCCCCN3CCC(c4ccc5c(c4OCc4ccncc4)CCCC5)CC3)cc2)cc1`: the inhibition was 0.21% in assay [1], 3.1% in assay [2] and 1.26% in assay [3].

For `CCOc1ccc2c(=NN=Cc3c4ccccc4cc4ccccc34)cc(C)[nH]c2c1`, the inhibition in assay [1] stood at 2.42%; in assay [2] it was 1.13%; in assay [3], 3.35%.

In the case of `COc1ccc(CNCc2ccc(-c3cccc(-c4nc5cc(F)ccc5[nH]4)c3)cc2)cc1`, the results for the inhibition in assay [1], in assay [2] and in assay [3] were 1.04%, 4.45% and -2.49%, respectively.

Take `Oc1ccc(-c2nc3c4cc(I)ccc4c4ccc(I)cc4c3[nH]2)cc1`: the inhibition is 2.27% in assay [1], -1.87% in assay [2] and -2.11% in assay [3].

Regarding `CCC(=O)c1c(C)n(-c2ncnc3c2nc(C)n3-c2ccc(C)cc2C)c2ccccc12`, the inhibition in assay [1] amounted to 4.6%; in assay [2] it was 1.9%; in assay [3] it was 3.62%.

`CC(CN(C)C)C(=O)Nc1cccc(-c2ccc(-c3nc4ccccc4[nH]3)cc2)c1` (stereo not drawn): the inhibition amounted to 12.2% in assay [1], 9.79% in assay [2] and 7.36% in assay [3].

For the compound `O=C(/C=C/c1ccc(Cl)c(Cl)c1)NCCCCCN1CCCN(C(=O)Nc2ccc(F)c(Cl)c2)CC1`, the inhibition worked out at 1.23% in assay [1], 1.72% in assay [2] and 3.64% in assay [3].

Turning to `CN(C)c1ccc(C=Cc2ccc3ccccc3n2)c(Cl)c1`, the inhibition in assay [1] amounted to 91.5%; in assay [2] it was 83.8%; in assay [3] it was 85.2%.

For the compound `COc1ccc2nc(C)cc(Nc3ccc(Oc4ccc5ccccc5c4)c(Cl)c3)c2c1`, the inhibition in assay [1] came out at 7.14%; in assay [2], 7.63%; in assay [3] it was 1.45%.

In the case of `COc1ccc(CCN(C)CCOc2ccc(NC(=O)c3cccc4cc5ccccc5nc34)cc2)cc1OC`, the inhibition amounted to 2.4% in assay [1], 1.69% in assay [2] and 1.88% in assay [3].

Consider `Cc1cccc2nc(-c3cccc(-c4ccc(NC(=O)NCc5cccc(F)c5)cc4)c3)[nH]c12`, for which the inhibition is -1.1% in assay [1], 1.21% in assay [2] and 0.25% in assay [3].

On to `CCN(CC)CCN(Cc1ccc(-c2ccc(C(F)(F)F)cc2)cc1)C(=O)Cn1c(CCc2ccccc2F)nc(=O)c2ccccc21`, for which the inhibition in assay [1] came out at 3.8%; in assay [2], 3.39%; in assay [3], 2.3%.

For the compound `COc1ccc2nccc(N3CCCN(CCNCc4ccc5c(n4)NC(=O)CS5)CC3)c2n1`, the inhibition in assay [1] was -4.21%; in assay [2] it was -0.98%; in assay [3], 3.94%.

Regarding `Cc1[nH]c(C)c(-c2ccc(Oc3cccc(Cl)c3)cc2)c(=O)c1Cl`, the inhibition in assay [1] was 9.05%; in assay [2], 7.78%; in assay [3] it was 4.29%.
